A selection: hits, their analogues and other compounds. The true share with any hit is near 0.87%.
TLR9-MyD88 inh: blocks human TLR9 binding to MyD88; Q9NR96+Q99836; CHO BLA complementation TLR9-MyD88, CCF4 FRET ratio; inhibition, % at 4.98 µM; 0.21% of 340,000 active; AID 504734;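 active means inhibition above the mean over all tested compounds plus 3 SD, cut at about 21% in these data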;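 further: 0% = DMSO only wells and 100% = clavulanate BLA inhibitor control wells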
IDE cell inh: cellular human IDE inhibition | HEK cells, FAbetaB cleavage, fluorescence polarization | AID 434962 | 0.41% of 320,000 active | inhibition, % at 5.59 µM;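 active means percent inhibition above the average of all tested compounds plus 3 SD, set per screening campaign, cut at about 16% in these data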;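 further: IDE supplied by intact live HEK cells; FP after avidin binding of uncleaved biotin substrate so inhibition keeps polarization high; 0% = DMSO wells and 100% = 60 µM reference IDE inhibitor Ii1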
Target sequence (P14735 whole entry, looked up): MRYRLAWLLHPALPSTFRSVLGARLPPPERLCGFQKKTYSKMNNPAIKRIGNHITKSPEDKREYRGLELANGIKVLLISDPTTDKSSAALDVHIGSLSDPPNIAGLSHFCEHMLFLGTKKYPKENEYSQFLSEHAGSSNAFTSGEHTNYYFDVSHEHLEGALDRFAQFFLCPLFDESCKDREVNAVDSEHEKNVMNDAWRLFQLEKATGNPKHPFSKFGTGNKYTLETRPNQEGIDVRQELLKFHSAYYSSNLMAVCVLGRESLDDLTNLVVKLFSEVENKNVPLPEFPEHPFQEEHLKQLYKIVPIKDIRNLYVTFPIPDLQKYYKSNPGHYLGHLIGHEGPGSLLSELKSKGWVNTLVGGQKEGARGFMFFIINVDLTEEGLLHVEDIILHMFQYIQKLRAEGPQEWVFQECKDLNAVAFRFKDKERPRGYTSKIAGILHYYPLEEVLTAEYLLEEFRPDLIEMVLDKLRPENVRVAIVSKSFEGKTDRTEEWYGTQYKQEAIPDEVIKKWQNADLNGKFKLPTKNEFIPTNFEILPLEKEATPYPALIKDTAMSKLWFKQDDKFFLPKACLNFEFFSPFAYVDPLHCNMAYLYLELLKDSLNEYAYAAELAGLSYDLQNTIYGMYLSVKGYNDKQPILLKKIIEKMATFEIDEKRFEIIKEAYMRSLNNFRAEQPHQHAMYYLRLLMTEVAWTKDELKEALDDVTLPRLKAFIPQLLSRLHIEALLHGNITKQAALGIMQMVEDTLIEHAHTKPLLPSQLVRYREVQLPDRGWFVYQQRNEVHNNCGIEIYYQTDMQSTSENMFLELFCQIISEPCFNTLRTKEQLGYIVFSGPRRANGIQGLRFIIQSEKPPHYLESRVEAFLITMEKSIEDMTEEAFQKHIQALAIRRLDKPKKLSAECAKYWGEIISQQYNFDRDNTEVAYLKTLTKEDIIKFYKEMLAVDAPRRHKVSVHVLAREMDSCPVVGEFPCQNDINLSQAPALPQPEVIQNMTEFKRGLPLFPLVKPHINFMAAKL
NOD2-RIPK2 inh: NOD2-RIPK2 protein interaction inhibition; 0.38% of 360,000 active; CHO BLA complementation NOD2-RIPK2, CCF4 ratio; O43353; inhibition, % at 4.98 µM; in the data active means inhibition above about 21%;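 further: 0% = vehicle only and 100% = reference blocker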
IDE act: boosts human insulin-degrading enzyme activity in HEK cells | FAbeta-B cleavage, fluorescence polarization; 0% vehicle, 100% cell-free pure enzyme wells | activation, % at 5.96 µM | 0.073% of 340,000 active;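 active means activation above the mean of all tested compounds plus 3 SD, set per screening campaign, cut at about 17% in these data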
TLR4-MyD88 BLA: TLR4-MyD88 interaction inhibition in cells | O00206+Q99836 | 0.18% of 200,000 active | HeLa CL3-4 TLR4/MyD88 BLA complementation, FRET ratio | inhibition, % at 8.4 µM; in the data active means inhibition above about 25%;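 further: 0% = vehicle and 100% = reference inhibitor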
IDE inh confirm: cellular human IDE inhibition, confirmation; shares compounds with IDE cell inh; inhibition, % at 5.59 µM; 51% of 1,200 active; HEK cells, FAbetaB cleavage, fluorescence polarization;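 active means mean inhibition across triplicate wells above the cutoff set by the earlier primary insulin-degrading enzyme screen, cut at about 16% in these data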;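 further: 0% = DMSO wells and 100% = 60 µM reference IDE inhibitor Ii1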
HEK293 tox: HEK cell cytotoxicity, counter-screen for IDE inhibitors; HEK293 cytotoxicity, ATP luminescence; inhibition, % at 5.59 µM; 28% of 1,200 active; shares compounds with IDE cell inh; in the data active means inhibition above about 22%;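 further: 0% = vehicle wells and 100% = reference cytotoxic drug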
IDE FP artifact: fluorescence interference counter-screen for IDE inhibitors; 30 tested, under 10 active; IC50, µM; AID 588718; shares compounds with IDE cell inh; FP counterscreen for fluorescent artifacts, IDE probe project; call rule not given here
The depositor's hits bear a star; · = no result given; ! = a repeat was not active.

SMILES	TLR9-MyD88 inh	IDE cell inh	NOD2-RIPK2 inh	IDE act	TLR4-MyD88 BLA	IDE inh confirm	HEK293 tox	others
S=C(NCC1CCCO1)N1CCN(c2nc(-c3ccc(Cl)cc3)cs2)CC1 (configuration not stated)	-1	21*	-2	-23	-7	12	54*
CCOC(=O)N1CCN(c2ncnc3c2[nH]c2ccc(OC)cc23)CC1	2	41*	-8	-11	18	26*	11
O=C(CSc1nnc(-c2cccc(Cl)c2)n1Cc1ccco1)Nc1ccc2cn[nH]c2c1	·	·	·	·	·	·	·	IDE FP artifact=>55
COc1ccc(N2CCN(c3ncnc4c3[nH]c3ccccc34)CC2)cc1	-4	35*	-7	-10	-4	42*	64*
N#Cc1c(C(F)(F)F)cc(-c2ccco2)nc1SCc1ccccn1	16	1	10	0	-6	·	·
N#C/C(=C/c1ccc(N2CCCCCC2)o1)c1cccc(F)c1	4	2	13	-21	18	·	·
CCOc1ccc2[nH]c3c(N4CCN(C(=O)c5ccco5)CC4)ncnc3c2c1	·	40*	-4	·	·	16*	13	IDE FP artifact=>55
Cc1cc(/C=C2/C(=O)N(C)C(=S)N2C)ccc1N1CCCC1	2	26*	1	-45	-8	51*	20
COc1ccc(C2CCc3cc(OC)c(OC)cc3C2NC=O)cc1OC (configuration not stated)	2	·	4	·	·	·	·
O=C(N/N=C/C1=C(N2CCOCC2)C(=C\c2ccccc2)/CC1)Nc1ccccc1	-8	1	14	-2	5	·	·
CCOc1ccc(NC(=O)c2ccccn2)cc1	4	17*	-11	2	-10	10	27*
CCNC(=O)C1(C)CCN(C(=O)c2ccccc2OC(F)(F)F)C1 (configuration not stated)	·	·	-16	·	·	·	·
O=C(NN1C(=O)/C(=C/c2ccc(O)cc2)SC1=S)c1ccccc1O	4	103*	-6	-84	·	120*	19
Cc1ccc2[nH]c3c(NCc4ccco4)ncnc3c2c1	-3	65*	2	-54	9	53*	53*
COc1cc(/C=C/C(=O)O)ccc1O	-1	-7	-7	3	·	·	·
Cc1oc(C)c2c(=O)ccc3c(c12)OC(N)=C(C#N)C3c1ccccc1Cl (configuration not stated)	-6	30*	-8	-76	-2	26*	14
O=C(CS(=O)c1ccc(C(F)(F)F)cc1[N+](=O)[O-])Oc1ccccc1 (configuration not stated)	-9	-7	9	-2	13	·	·
O=C(O)CC12CC3CC(C1)CC(n1ncc(NCc4ccc(F)cc4Cl)c(Cl)c1=O)(C3)C2	4	28*	-3	-15	-7	21*	5
CC1C(=O)CC2C3(C)CCC2(C(C)C(=O)O)C(=O)C13 (configuration not stated)	·	·	-19	·	·	·	·
CN(CC1CCCO1)S(=O)(=O)c1ccc(C(=O)NCc2ccccc2)cc1 (configuration not stated)	-2	3	-13	-1	14	·	·
O=c1[nH]oc2cc(Cl)ccc12	2	17*	-7	4	·	7	4
O=c1c(O)c(-c2ccc(O)cc2)oc2cc(O)cc(O)c12	4	0	-9	-1	·	·	·
O=C(Nc1cccc(C(F)(F)F)c1)c1csc(-c2cccc(C(F)(F)F)c2)n1	·	·	·	·	·	·	·	IDE FP artifact=>55
CCOC(=O)c1c(C(F)(F)F)cc(-c2ccc(F)cc2)nc1C	-5	6	0	-1	1	·	·
Cc1cc(C)nc(NN2C(=O)/C(=C/c3ccc(O)cc3)SC2=S)n1	-5	76*	1	-109	-11	148*	10
SMILES	TLR9-MyD88 inh	IDE cell inh	NOD2-RIPK2 inh	IDE act	TLR4-MyD88 BLA	IDE inh confirm	HEK293 tox	others
O=C1CC(c2ccc(O)cc2)Oc2cc(O)cc(O)c21 (configuration not stated)	-2	9	-5	-1	2	·	·
CC(=O)c1ccc(N2CCN(c3ccnc4cc(Cl)ccc34)CC2)cc1	-3	25*	11	-46	·	18*	39*
C=CCN1C(=O)/C(=C/c2ccc(O)c(OC)c2)S/C1=N/c1nccs1	15	154*	18	-142	3	26*	16
Cc1cc2nc3c(=O)n(CCc4ccccc4)c(=O)[nH]c3nc2cc1N	5	13	12	-22	·	·	·
COc1cc(N=c2ssnc2Cl)c(OC)cc1Cl	1	18*!	4	-19	10	12	34*
CC(=O)C1=NN(c2ccccc2)C(c2cccs2)N1c1ccc(N(C)C)cc1 (configuration not stated)	-3	-4	-4	-4	-10	·	·
CSc1ncc(Cl)c(C(=O)Nc2ccc(C)c(C)c2)n1	-1	0	7	2	·	·	·
N#Cc1c2c(c[nH]c1=O)CCN2Cc1ccccc1	4	16*	-1	-26	-5	15	4
Cn1cnnc1SCC(=O)N1N=C2/C(=C/c3ccco3)CCCC2C1c1ccco1 (configuration not stated)	7	17*	-10	-24	0	9	13
Cc1nc(SCC(=O)N2CCC(Cc3ccccc3)CC2)[nH]c(=O)c1C	-2	6	-1	3	·	·	·
CC1=C(C(=O)N2CCCCCC2)CC(CC(=O)NCc2cccc3ccccc23)C(=O)N1CCC1=CCCCC1 (configuration not stated)	·	·	12	·	·	·	·
Cc1ccc(S(=O)(=O)Nc2ccc3oc(=O)sc3c2)c(C)c1	0	18*	-5	-3	8	7	4
Cc1nn(-c2ccccc2)c(N)c1C1(O)C(=O)N(C(C)C)c2ccccc21 (configuration not stated)	-6	4	2	3	10	·	·
O=C(O)CC12CC3CC(C1)CC(n1ncc(NCc4ccccc4Cl)c(Cl)c1=O)(C3)C2	-8	39*	4	-36	·	20*	9
Cc1nn(C)c(N)c1[N+](=O)[O-]	-1	3	4	6	·	·	·
NNC(=O)c1oc2nc(-c3ccco3)cc(-c3ccco3)c2c1N	·	-1	-1	·	·	·	·
CC(C)(C)C(=O)c1sc2nc(-c3cccs3)cc(C(F)(F)F)c2c1N	4	-2	-2	3	6	·	·
CCOC(=O)C1C(=O)NC(SCC(N)=O)=C(C#N)C1c1ccccc1OCC (configuration not stated)	-8	37*	3	-34	2	31*	6
Cc1cccc(-c2nnc(SCc3nc4ccccc4[nH]3)n2Cc2ccco2)c1	2	37*	-2	-20	3	31*	21	IDE FP artifact=>55
O=C1CCC/C(=N/NC(=O)c2sc3ccccc3c2Cl)C1	4	26*	8	-15	·	27*	2

Source: PubChem BioAssay (The Scripps Research Institute Molecular Screening Center)
